Outcome data for twelve compounds are collected here from PubChem BioAssay AID2620 (National Center for Advancing Translational Sciences (NCATS), 2010).

Molecules are shown by their SMILES. Results filed as inconclusive are left out. Active and inactive are the calls of the source. Calls come from the whole dose curve; as a rule, active = well fitted curve in the direction sought with a large enough effect; inconclusive = small, poorly fitted or top-dose-only effect, or another doubt; inactive = no such curve, though single readings can be large or run the other way.

In this test the target is Pyruvate kinase PKM (Homo sapiens) (UniProt P14618). The test can be described thus: Secondary LDH Assay for Activators of Human Pyruvate Kinase M1 Isoform: for Probe SAR. As to conditions: purified hPK-M1, LDH-coupled NADH fluorescence kinetic; series mostly up to 58.2 µM. An outline of the steps:
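Kinetic LDH-coupled read: initial rates from NADH fluorescence loss over 3-6 min, normalized to uninhibited controls. Final conditions 10 nM hPK-M1, 1 uM LDH, PEP 0.1 mM, ADP 4.0 mM, NADH 0.2 mM in Tris-Cl pH 8.0 with KCl and MgCl2.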

Chain of Pyruvate kinase PKM (Homo sapiens) (P14618 whole entry, looked up, canonical isoform): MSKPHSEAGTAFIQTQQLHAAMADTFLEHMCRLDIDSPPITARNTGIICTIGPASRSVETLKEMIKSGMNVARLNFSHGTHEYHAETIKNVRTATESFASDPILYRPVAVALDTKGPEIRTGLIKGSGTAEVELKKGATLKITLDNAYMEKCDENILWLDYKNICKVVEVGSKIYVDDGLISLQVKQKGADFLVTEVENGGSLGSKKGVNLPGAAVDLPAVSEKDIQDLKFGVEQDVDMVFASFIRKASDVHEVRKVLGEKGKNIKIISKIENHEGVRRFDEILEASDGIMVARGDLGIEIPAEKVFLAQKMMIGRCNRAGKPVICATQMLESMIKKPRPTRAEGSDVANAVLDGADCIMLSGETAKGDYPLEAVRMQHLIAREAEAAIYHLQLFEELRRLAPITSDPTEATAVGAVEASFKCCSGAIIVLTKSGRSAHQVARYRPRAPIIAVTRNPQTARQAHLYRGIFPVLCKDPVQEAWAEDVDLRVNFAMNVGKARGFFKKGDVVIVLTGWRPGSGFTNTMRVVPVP

For the compound `O=C1c2ccccc2C(=O)N1Cc1ccccn1`, the compound was called inactive.
As for `O=C1c2ccccc2C(=O)N1c1ccc(Cl)cc1`, the compound was classed as inactive.
The same measure for `Cc1ccc(N(C)S(=O)(=O)c2ccc3c(c2)CCC(=O)N3)cc1C`: “inactive”.
Then `O=S1(=O)N=C(Oc2cccc(Cl)c2)c2ccccc21`, with “inactive”.
As to `O=C1c2ccccc2C(=O)N1C1CCCCC1`, the compound was classed as inactive.
The same measure for `O=C1c2ccccc2C(=O)N1c1ccc2ncccc2c1`: “inactive”; for `O=C1c2ccccc2C(=O)N1c1cccnc1`: “inactive”; for `O=C1NS(=O)(=O)c2ccccc21`: “inactive”.
Regarding `O=C1c2ccccc2C(=O)N1Cc1ccncc1`, the compound was called inactive.
As to `Cc1ccc(NS(=O)(=O)c2cc3c(cc2-c2ccco2)NC(=O)CO3)cc1C`, the call was inactive.
On to `O=C1CCc2cc(S(=O)(=O)Nc3ccc(F)c(Cl)c3)ccc2N1`, for which the compound was called inactive.
On to `Cc1cccc(OC2=NS(=O)(=O)c3ccccc32)c1`, for which the call was inactive.
